PubChem BioAssay
The source made the active and inactive calls. Unless noted, no rule for the calls is given here.

How the values were obtained:
[1] = compounds binding Alexa647 anti-His antibody – biochemical, small-molecule microarray, 635 nm fluorescence, artefact control for SMM control protein annotation, primary screen (AID 1128); details: higher = more signal;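 also: score merges feature fluorescence with signal-to-noise for each printed compound spot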
[2] = test system: Human papillomavirus type 1a E7 protein (residues 1-88); test: HPV1a E7 small-molecule binders, primary screen, biochemical, small-molecule microarray, residues 1-88, 635 nm (AID 1129); details: small-molecule microarray binding, fluorescence 635 nm; higher = more signal
[3] = molecular target: Focal adhesion kinase 1 (Homo sapiens) (UniProt Q05397); test: PTK2 protein binding on printed compound slides – biochemical, small-molecule microarray, 635/667 nm fluorescence, BSA, DTT, primary screen (AID 1130); details: 635 nm fluorescence, higher = more signal;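 also: composite of spot emission at 667 nm and signal to noise over triplicate slides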
Chain of Focal adhesion kinase 1 (Homo sapiens) (Q05397 whole entry, looked up): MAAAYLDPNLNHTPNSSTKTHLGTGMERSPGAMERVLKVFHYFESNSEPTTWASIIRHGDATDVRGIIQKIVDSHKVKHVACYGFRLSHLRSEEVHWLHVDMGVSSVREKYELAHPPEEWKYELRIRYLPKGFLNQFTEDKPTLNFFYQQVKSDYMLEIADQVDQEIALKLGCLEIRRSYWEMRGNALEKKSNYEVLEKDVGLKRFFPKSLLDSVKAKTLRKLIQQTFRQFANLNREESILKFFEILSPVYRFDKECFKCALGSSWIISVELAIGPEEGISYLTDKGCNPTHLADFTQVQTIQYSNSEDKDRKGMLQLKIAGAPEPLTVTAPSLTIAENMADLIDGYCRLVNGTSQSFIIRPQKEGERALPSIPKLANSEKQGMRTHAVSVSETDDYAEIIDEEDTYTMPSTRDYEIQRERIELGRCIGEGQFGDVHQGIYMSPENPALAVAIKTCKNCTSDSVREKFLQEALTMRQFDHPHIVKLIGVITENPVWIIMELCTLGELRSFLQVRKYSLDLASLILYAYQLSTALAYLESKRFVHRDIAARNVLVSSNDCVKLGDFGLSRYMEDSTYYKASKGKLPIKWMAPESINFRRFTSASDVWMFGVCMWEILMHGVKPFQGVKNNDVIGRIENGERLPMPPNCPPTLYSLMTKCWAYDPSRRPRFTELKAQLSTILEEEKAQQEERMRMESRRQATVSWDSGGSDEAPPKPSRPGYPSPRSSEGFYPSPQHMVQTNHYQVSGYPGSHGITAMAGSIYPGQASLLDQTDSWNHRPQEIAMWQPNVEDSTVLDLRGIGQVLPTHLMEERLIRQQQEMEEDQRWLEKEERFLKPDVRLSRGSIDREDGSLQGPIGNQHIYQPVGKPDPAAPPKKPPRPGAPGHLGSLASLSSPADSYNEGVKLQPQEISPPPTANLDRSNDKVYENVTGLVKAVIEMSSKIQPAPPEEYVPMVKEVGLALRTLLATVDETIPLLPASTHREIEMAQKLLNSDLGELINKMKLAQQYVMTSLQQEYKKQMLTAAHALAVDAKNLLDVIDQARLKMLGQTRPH

[4] = test system: Fibrinogen (Alexa647-labelled); test: Alexa647-fibrinogen binding to printed small molecules – biochemical, small-molecule microarray, 635/667 nm fluorescence, artefact control for SMM control-protein annotation, profiling panel (AID 1131); details: fibrinogen-A647 binding fluorescence, higher = more signal;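 also: z-score merges 667 nm fluorescence with per-spot signal-to-noise over triplicate slides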
[5] = molecular target: Follistatin (Homo sapiens) (UniProt P19883); test: FST protein binding to printed compounds – biochemical, small-molecule microarray, 635/667 nm fluorescence, primary screen (AID 1132); details: 635 nm fluorescence, higher = more signal
Chain of Follistatin (Homo sapiens) (P19883 whole entry, looked up): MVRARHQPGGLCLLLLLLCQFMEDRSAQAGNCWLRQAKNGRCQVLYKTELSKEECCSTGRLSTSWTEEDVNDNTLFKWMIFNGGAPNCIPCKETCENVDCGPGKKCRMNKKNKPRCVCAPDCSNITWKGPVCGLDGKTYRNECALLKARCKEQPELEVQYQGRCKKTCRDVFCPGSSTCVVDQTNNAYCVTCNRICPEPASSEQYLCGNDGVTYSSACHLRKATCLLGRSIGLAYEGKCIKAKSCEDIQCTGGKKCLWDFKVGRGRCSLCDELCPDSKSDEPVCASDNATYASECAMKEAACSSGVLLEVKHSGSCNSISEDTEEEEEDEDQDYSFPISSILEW

[6] = molecular target: Fibroblast growth factor 2 (Homo sapiens) (UniProt P09038); test: basic fibroblast growth factor binding to printed compounds – biochemical, small-molecule microarray, 635/667 nm fluorescence, primary screen (AID 1133); details: FGF2, fluorescence 635/667, higher = more signal
Chain of Fibroblast growth factor 2 (Homo sapiens) (P09038 whole entry, looked up): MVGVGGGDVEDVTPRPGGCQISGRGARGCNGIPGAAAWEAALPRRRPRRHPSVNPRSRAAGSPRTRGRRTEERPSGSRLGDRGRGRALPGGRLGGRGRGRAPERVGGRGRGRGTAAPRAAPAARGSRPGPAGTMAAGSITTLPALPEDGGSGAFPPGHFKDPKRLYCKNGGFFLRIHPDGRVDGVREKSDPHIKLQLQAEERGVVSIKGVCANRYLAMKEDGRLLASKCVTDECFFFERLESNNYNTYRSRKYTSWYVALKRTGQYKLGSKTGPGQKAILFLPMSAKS

[7] = JC-1 mitochondrial potential readout, lung cancer cells – cell-based, A549, JC-1 fluorescence, basal, 24 h, 100 nL, profiling panel (AID 1138); details: higher = more signal;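 also: A549 lung adenocarcinoma cells under basal conditions with no added stimulus; test concentration not given here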
[8] = test system: Lefty1; test: Lefty1 protein binding to printed compounds – biochemical, small-molecule microarray, 635/667 nm fluorescence, primary screen (AID 1139); details: fluorescence 635/667, higher = more signal
[9] = test system: wheat germ agglutinin (Triticum aestivum), Alexa647-labelled; test: Alexa647-WGA lectin binding to printed small molecules – biochemical, small-molecule microarray, 635/667 nm fluorescence, artefact control for SMM control-protein annotation, profiling panel (AID 1140); details: WGA-A647 binding, 635 nm fluorescence, higher = more signal;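 also: score merges 667 nm feature emission with signal to noise over triplicate slides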
[10] = molecular target: Luciferin 4-monooxygenase (Photinus pyralis) (UniProt P08659); test: inhibition of purified Photinus pyralis luciferase – biochemical, luminescence, purified enzyme, 2006 set, primary screen (AID 1141); details: purified firefly luciferase, SteadyGlo luminescence, 30 min; higher = more signal, called active from +8 up or from −8 down;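 also: cell-free assay with purified firefly luciferase at 100 ng per well in PBS; test concentration not given here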
Chain of Luciferin 4-monooxygenase (Photinus pyralis) (P08659 whole entry, looked up): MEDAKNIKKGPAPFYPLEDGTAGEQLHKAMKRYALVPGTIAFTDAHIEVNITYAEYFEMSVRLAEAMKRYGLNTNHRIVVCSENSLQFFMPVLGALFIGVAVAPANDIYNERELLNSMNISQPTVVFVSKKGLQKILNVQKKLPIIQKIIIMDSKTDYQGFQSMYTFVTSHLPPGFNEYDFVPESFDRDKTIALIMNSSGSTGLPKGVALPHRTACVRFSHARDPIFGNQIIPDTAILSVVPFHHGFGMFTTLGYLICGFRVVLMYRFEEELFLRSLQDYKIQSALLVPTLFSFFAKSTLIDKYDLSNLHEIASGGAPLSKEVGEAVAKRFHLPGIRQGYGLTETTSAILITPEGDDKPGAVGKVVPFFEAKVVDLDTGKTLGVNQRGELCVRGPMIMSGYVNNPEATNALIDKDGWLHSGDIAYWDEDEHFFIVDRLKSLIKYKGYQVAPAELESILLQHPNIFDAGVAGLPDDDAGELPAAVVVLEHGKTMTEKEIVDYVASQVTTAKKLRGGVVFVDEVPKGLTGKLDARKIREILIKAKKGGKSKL

[11] = test system: Wnt5a (protein binding on small-molecule microarray); test: small molecules binding Wnt5a protein – biophysical, small-molecule microarray, 635/667 nm fluorescence, primary screen (AID 1142); details: 635 nm fluorescence, higher = more signal;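 also: fluorescence read at 667 nm with signal to noise per printed feature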
[12] = ATP-based viability of Huh7 replicon cells – cell-based, CellTiter-Glo luminescence, basal, 48 h, cytotoxicity control for HCV replication inhibitor project, primary screen (AID 1143); details: higher = more signal, called active from +8 up or from −8 down;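 also: Huh7 hepatoma cells carrying a hepatitis C replication reporter with no stimulus; test concentration not given here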
[13] = Pseudomonas biofilm growth suppression – PAO1 strain, BacTiter-Glo luminescence, LB-PBS, primary screen (AID 1144); details: P. aeruginosa PAO1 biofilm, 12 h, higher = more signal
[14] = basal CRE-LacZ reporter activity in PC12 – cell-based, unstimulated, primary screen (AID 1145); details: no forskolin, luminescence, 4.5 h, higher = more signal, called active from +8 up or from −8 down
[15] = forskolin-driven CRE-LacZ activity in PC12 – cell-based, CRE-LacZ reporter, forskolin-stimulated, primary screen (AID 1146); details: luminescence, 4.5 h, higher = more signal, called active from +8 up or from −8 down;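 also: PC12 cells with 6xCRE LacZ reporter stimulated by forskolin 10 µM; beta-galactosidase reporter signal reflecting CREB driven transcription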
[16] = molecular target: Streptavidin (Streptomyces avidinii) (UniProt P22629); test: compounds binding control protein streptavidin – biophysical, small-molecule microarray, 635/667 nm fluorescence, artefact control for SMM compound annotation, primary screen (AID 1147); details: higher = more signal;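 also: signal reflects streptavidin binding to arrayed compounds as a control protein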
Chain of Streptavidin (Streptomyces avidinii) (P22629 whole entry, looked up): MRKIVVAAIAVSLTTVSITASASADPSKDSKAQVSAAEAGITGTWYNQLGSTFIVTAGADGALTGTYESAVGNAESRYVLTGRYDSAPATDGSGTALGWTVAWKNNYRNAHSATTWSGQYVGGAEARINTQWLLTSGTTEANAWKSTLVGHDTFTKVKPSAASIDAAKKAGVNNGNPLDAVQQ

[17] = probe aInhba binding on compound microarray – biochemical, small-molecule microarray, 635/667 nm fluorescence, primary screen (AID 1148); details: higher = more signal;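 also: score merges 667nm spot fluorescence with signal-to-noise for antibody binding to printed compounds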
[18] = molecular target: Torsin-1A (Homo sapiens) (UniProt O14656); test: TOR1A wild-type binding on microarray – cell lysate, small-molecule microarray, lysate, 635/667 nm, primary screen (AID 1149); details: COS7 hTOR1A-WT lysate, 635 nm fluorescence, higher = more signal
Chain of Torsin-1A (Homo sapiens) (O14656 whole entry, looked up): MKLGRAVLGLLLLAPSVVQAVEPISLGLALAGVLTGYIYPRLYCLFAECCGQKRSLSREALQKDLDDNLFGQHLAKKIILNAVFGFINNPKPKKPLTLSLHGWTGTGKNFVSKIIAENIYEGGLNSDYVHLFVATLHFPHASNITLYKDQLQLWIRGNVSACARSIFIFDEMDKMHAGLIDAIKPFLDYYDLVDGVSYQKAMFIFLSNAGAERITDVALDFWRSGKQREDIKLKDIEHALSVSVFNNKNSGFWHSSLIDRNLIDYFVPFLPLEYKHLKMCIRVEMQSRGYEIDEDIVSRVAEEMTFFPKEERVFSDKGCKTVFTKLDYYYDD

[19] = molecular target: Torsin-1A (Homo sapiens) (UniProt O14656); test: torsin A mutant lysate binding on microarrays – cell lysate, small-molecule microarray, COS7 lysate, 635/667 nm fluorescence, primary screen (AID 1150); details: COS7 hTOR1A mutant lysate, 635 nm fluorescence, higher = more signal;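 also: score pools 667 nm emission and signal to noise measuring lysate protein binding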
[20] = test system: Sonic hedgehog protein (Shh); test: Sonic hedgehog microarray binding compounds – biochemical, small-molecule microarray, 635/667 nm fluorescence, primary screen (AID 1151); details: 635 nm fluorescence, higher = more signal;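 also: Shh protein binding to compounds spotted on small-molecule microarray slides; score combines spot fluorescence intensity with signal-to-noise across triplicate slides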

SMILES | composite z-score [1] | composite z-score [2] | composite z-score [3] | composite z-score [4] | composite z-score [5] | composite z-score [6] | z-score [7] | composite z-score [8] | composite z-score [9] | z-score [10] | composite z-score [11] | z-score [12] | z-score [13] | z-score [14] | z-score [15] | composite z-score [16] | composite z-score [17] | composite z-score [18] | composite z-score [19] | composite z-score [20]
CC=CC1=C(CO)[C@H](O)[C@H]2O[C@H]2[C@H]1O | 0.189 | 0.277 | -0.0741 | -0.0409 | 0.589 | 1.06 | -0.565 | 0.871 | -0.191 | -0.115 (inactive) | 0.261 | 0.678 (inactive) | 1.58 (inactive) | 0.292 (inactive) | 0.798 (inactive) | 0.082 | -0.0719 | 0.769 | -0.0205 | 1.14
CC(C)=CCCC(C)=CCON=C1[C@H]2CCn3c(=O)n(C)c(=O)n3[C@H]2[C@H](O)[C@@H]2O[C@H]12 | 0.957 | 0.968 | -0.236 | 0.674 | 0.865 | 0.896 | 0.637 | 1.37 | 0.115 | -0.284 (inactive) | 0.287 | 0.583 (inactive) | 1.13 (inactive) | 0.519 (inactive) | -0.0697 (inactive) | 0.203 | -0.12 | 1.15 | 0.898 | 1.98
COC(=O)[C@@H]1CC[C@H](C)[C@@H](c2ccc(C)cc2)N1C(=O)c1ccc(C=NOC(C)CN2CCCCc3nc(C)c(C)cc32)cc1 (stereo not given in full) | 0.444 | -0.732 | 0.0369 | 0.469 | 0.114 | 0.222 | 2.32 | 0.847 | 0.0329 | 0.662 (inactive) | 0.595 | -3.62 (inactive) | -0.356 (inactive) | 1.81 (inactive) | 1 (inactive) | 0.48 | -0.0791 | -0.269 | -0.332 | 0.328
CO[C@H]([C@@H](C)[C@H](OC)c1ccccc1)[C@H](C)[C@@H](OC)[C@H](C)C(C)=O | 1 | -0.744 | 0.27 | -0.464 | -0.304 | 0.0135 | 1.1 | 0.128 | -0.496 | -1.87 (inactive) | -0.183 | 0.0807 (inactive) | 0.185 (inactive) | -0.98 (inactive) | -0.358 (inactive) | -0.554 | 0.809 | -0.225 | -0.327 | 0.497
[N-]=[N+]=Nc1ccccc1C[C@@]1(C(N)=O)N=C(c2ccc(OCCCO)cc2)O[C@@H]1c1ccccc1 | 0.42 | 1.02 | 0.645 | -0.367 | 0.283 | -0.403 | -0.971 | -1.27 | 0.402 | -3.86 (inactive) | 0.0445 | -4.04 (inactive) | -0.616 (inactive) | 0.377 (inactive) | -1.39 (inactive) | 1.08 | 0.0561 | 0.296 | 0.355 | -0.714
O=C1[C@H]2[C@H]3[C@H](O)[C@H](O)CC(=NOCc4ccccc4)[C@H]3CC[C@H]2C(=O)N1c1ccc(F)cc1F | 0.492 | -0.0368 | 0.145 | -0.898 | -0.273 | 0.0342 | -0.206 | -0.0947 | 0.146 | 0.522 (inactive) | -0.0542 | -0.627 (inactive) | -0.665 (inactive) | -0.926 (inactive) | -0.14 (inactive) | -0.899 | -0.536 | -0.0184 | -0.013 | -0.311
COC(=O)CC=C[C@H](C)[C@@H](OCc1ccccc1Br)C(C)C | 0.219 | -0.161 | 0.0767 | -0.263 | 0.292 | -0.0207 | 1.32 | 0.646 | 0.0141 | -0.401 (inactive) | -0.106 | 0.298 (inactive) | -0.643 (inactive) | 0.194 (inactive) | 0.615 (inactive) | 0.228 | -0.128 | 0.066 | 0.674 | 0.438
COC(=O)[C@@]1(Cc2ccc(OC)cc2)[C@H]2c3cc(C(=O)N4CCCC4)n(Cc4cc(F)c(F)c(F)c4)c3C[C@H]2CN1C(=O)c1ccccc1 | 2.21 | 1.26 | 0.59 | 1.02 | 1.19 | -0.149 | 0.649 | -0.551 | 1.31 | 1.95 (inactive) | 2.29 | -3.23 (inactive) | 0.112 (inactive) | 0.0041 (inactive) | 0.589 (inactive) | 2.6 | 1.87 | 0.188 | 0.538 | -0.241
COCCOC(=O)N1C(=O)[C@@]2(c3cc(C#CC4(O)CCCCCC4)ccc31)[C@H](C(=O)N1CCN(c3ncccn3)CC1)[C@H]1C(=O)O[C@H](c3ccccc3)[C@H](c3ccccc3)N1[C@@H]2c1ccc(OCCO)cc1 | 2.08 | 1.2 | 0.289 | 0.889 | 1.29 | 1.35 | -1.34 | 0.637 | 1.09 | -2.19 (inactive) | 0.495 | -3.05 (inactive) | 0.905 (inactive) | -0.878 (inactive) | -0.249 (inactive) | 0.436 | 0.303 | 0.227 | 0.425 | 1.17
CCOC(=O)CCN1C(=O)[C@H]2[C@H]3[C@H](O)[C@H](O)CC(=NOCc4ccccc4)[C@@H]3CC[C@H]2C1=O | -0.261 | 0.717 | 0.163 | 0.983 | 0.722 | 0.383 | -0.217 | 0.963 | -0.0855 | 0.883 (inactive) | -0.0682 | -1.25 (inactive) | 0.324 (inactive) | -0.294 (inactive) | 0.0433 (inactive) | 0.115 | -0.186 | 0.434 | 0.496 | 0.612
